Key:
Experiment in all cases: PBM binding z-score (relative to random genomic background probes); higher = stronger binding; sequences stand for … in GC…GCGATTGACAGCGTAGAATGAAGG
[1] = system: FXR:RXRa (NR concentration 270 nM, RXRa partner concentration 90 nM)
Method in brief: (§1)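 Binding z-scores were set against random background probes. The data came from custom Agilent 4×180K protein-binding microarrays carrying double-stranded probes with 34-nt variable regions, incubated 1 h with ligand-free nuclear receptor dimers. Partner-specific antibodies detected binding, and scanned fluorescence was regression-normalized.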

[2] = system: LXRa:RXRa (NR concentration 270 nM, RXRa partner concentration 90 nM)
Method in brief: as §1

[3] = system: LXRa homodimer (NR concentration 270 nM)
Method in brief: as §1

[4] = system: LXRb:RXRa (NR concentration 270 nM, RXRa partner concentration 90 nM)
Method in brief: as §1

[5] = system: LXRb homodimer (NR concentration 270 nM)
Method in brief: as §1

[6] = system: PPARa:RXRa (NR concentration 270 nM, RXRa partner concentration 90 nM)
Method in brief: as §1

[7] = system: PPARg:RXRa (NR concentration 180 nM, RXRa partner concentration 90 nM)
Method in brief: as §1

[8] = system: PPARg:RXRa 270nM:90nM, anti-RXR (NR concentration 270 nM, RXRa partner concentration 90 nM)
Method in brief: as §1

[9] = system: PPARg:RXRa 30nM:10nM, anti-RXR (NR concentration 30 nM, RXRa partner concentration 10 nM)
Method in brief: as §1

[10] = system: PPARg:RXRa 90nM:30nM, anti-RXR (NR concentration 90 nM, RXRa partner concentration 30 nM)
Method in brief: as §1

[11] = system: PPARg:RXRa DBDmut IVT, anti-RXR (DBD mutation: RXRa K156A/R161A, NR concentration 270 nM, RXRa partner concentration 90 nM)
Method in brief: as §1

[12] = system: PPARg:RXRa IVT, anti-PPARg (NR concentration 270 nM, RXRa partner concentration 90 nM)
Method in brief: as §1

[13] = system: PPARg DBDmut:RXRa IVT, anti-PPARg (DBD mutation: PPARg1 K132A/R137A, NR concentration 270 nM, RXRa partner concentration 90 nM)
Method in brief: as §1

[14] = system: PPARg DBDmut IVT, anti-PPARg (DBD mutation: PPARg1 K132A/R137A, NR concentration 270 nM)
Method in brief: as §1

[15] = system: PPARg homodimer (NR concentration 180 nM)
Method in brief: as §1

[16] = system: PXR:RXRa (NR concentration 270 nM, RXRa partner concentration 90 nM)
Method in brief: as §1

[17] = system: PXR homodimer (NR concentration 270 nM)
Method in brief: as §1

[18] = system: RARa:RXR (NR concentration 270 nM, RXRa partner concentration 90 nM)
Method in brief: as §1

[19] = system: RARa homodimer (NR concentration 270 nM)
Method in brief: as §1

[20] = system: RARb:RXRa (NR concentration 270 nM, RXRa partner concentration 90 nM)
Method in brief: as §1

Sequence	PBM binding z-score [1]	PBM binding z-score [2]	PBM binding z-score [3]	PBM binding z-score [4]	PBM binding z-score [5]	PBM binding z-score [6]	PBM binding z-score [7]	PBM binding z-score [8]	PBM binding z-score [9]	PBM binding z-score [10]	PBM binding z-score [11]	PBM binding z-score [12]	PBM binding z-score [13]	PBM binding z-score [14]	PBM binding z-score [15]	PBM binding z-score [16]	PBM binding z-score [17]	PBM binding z-score [18]	PBM binding z-score [19]	PBM binding z-score [20]
ATCTCAAGGTAAGACTCAGTTCAGTGAAGAACGC	0.749	0.642	0.594	0.258	0.655	0.216	0.033	0.104	0.217	0.104	0.2	0.426	0.753	0.498	0.782	1.47	1.54	0.694	1.1	0.614
AGAATGAGGTTACGAAAGATCAGGGAAACGCTTG	2.59	4.99	-0.188	2.46	-0.578	3.68	2.95	2.84	1.04	2.02	4.25	3.64	0.808	0.386	0.0598	1.44	-0.57	2.32	-0.313	2.21
CGTCCAACGTCATAGGAGGTCAGTGAAGACAGAT	1.79	2.71	0.999	1.63	-0.234	2.09	0.683	0.77	0.184	0.231	0.0965	1.08	0.0644	-0.0605	1.13	2.24	0.731	1.79	0.648	2.14
GCTTGTAGATAAAGGTTAAGAAAGACTAAGCTAA	0.528	2.06	0.00551	1.54	-0.409	2.29	1.41	2.24	0.494	1.88	-0.151	0.466	0.79	-0.0657	0.422	0.774	-0.193	1.62	0.598	1.66
TCGTGTAGATCAAAGGTTAAGAAAGCCGAAGCCT	1.91	1.98	0.381	1.83	0.049	3.91	5.73	6.47	5.88	6.62	0.876	2.22	-0.315	-0.277	1.21	1.9	-0.215	2.68	0.495	1.86
ACTATTAGTCGAGACGAGGGCAACCGATAGGTTG	-0.123	-0.246	-0.369	-0.122	-0.111	0.186	0.668	0.119	0.0913	0.381	-0.021	0.553	0.32	-0.276	0.0526	0.376	0.101	0.238	-0.112	0.812
AGTCAAAGTTCACTAGGTAATGTAAGATTCAGCT	4.99	4.85	2.91	3.07	0.939	4.58	7.06	6.01	3.43	5.25	2.34	4.44	1.59	2.13	2.35	4.01	2.75	3.26	1.29	4.78
GCTCGGAGGACAAGGACAGAGCTTTGTCCGTAGA	-0.454	-0.825	-0.708	-0.936	-1.44	-0.604	-0.644	-0.934	-1.21	-1.04	-0.897	-0.505	-1.52	-0.297	-0.588	-0.527	-0.912	-0.421	-1.45	0.929
TCTAGTTTGTCAAAGGTCACACACTCGAAATGCG	6	5.79	5.08	5.68	2	6.11	8.39	8.19	7.6	8.39	2.53	4.9	1.7	3.34	4.88	5.82	1.78	6.66	2.78	4.98
CGAACGAGGGCATGCGTTGATAGCAAATGCCGAT	0.569	0.207	-0.45	0.0933	-0.834	1.12	0.923	0.579	-0.693	0.0948	2.51	1.72	-0.297	-0.501	0.165	0.344	-0.453	0.5	-0.165	1.95
AGAATGAGGTTGTTAAGATCAGGGAATTGCGGTC	0.00995	0.0148	-0.0695	-0.0376	-0.0779	0.298	0.171	0.206	-0.197	-0.0831	0.255	-0.103	-0.954	-0.016	0.112	0.362	0.179	0.0989	-0.0651	0.173
TCGAGTAGGTTACCAATGGGGCATTCCGCTTTCT	0.135	1.46	-0.855	0.838	-1.11	1.01	-0.123	1.1	1.11	0.974	3.12	2.43	-0.775	-0.0752	-0.326	-0.00662	-1.08	0.186	-1.04	0.81
TCGAGTGGGTTACCAATGGGGCATTCAGCTTTCT	-1.28	0.53	-0.905	0.75	-0.956	0.859	-0.273	0.677	0.872	0.607	2.12	1.77	-0.245	-0.482	-0.73	-0.197	-0.99	-0.236	-0.45	0.353
TCTAGCAGGGCAGAGGGTCACTCAAGAGGTACGG	1.06	1.06	-0.469	1.04	-0.996	2.51	2.06	3.48	2.03	3.63	1.26	1.9	-0.31	-0.497	1.22	1.7	-0.546	2.42	-0.749	2.61
TAGCCTAGGTCAGAGCGGGCCAGTATACGCTATA	1.24	0.815	-0.692	0.501	-1.17	1.42	0.573	0.718	-0.359	0.201	0.635	1.65	-0.73	-0.204	0.133	0.376	-0.362	0.867	-1.12	2.85

From the supplement of paper PMC6555819
